# Screens as filed in PubChem.
# An excerpt weighted towards active compounds, which were near 7.8% of everything screened.
# Hedgehog inh: Sonic Hedgehog pathway inhibition | hit rate 2.1% among 22,000 | Shh-LIGHT2 Gli-luciferase reporter, 30 h | AID 2313 | inhibition, % (concentration not given with the values);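 active = mean inhibition across valid replicates above about 65%, limit read from the data; inconclusive = mean under the limit, yet half or more replicates past it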;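 also: pathway switched on by Shh-conditioned medium diluted 1 in 25 in low serum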
# MITF inhib: MITF inhibition. inhibition, % (no concentration beside the values). TRPM1 promoter luciferase, luminescence, 24 h. hit rate 0.28% among 37,000. AID 2240; in the data active = inhibition above about 85%; inconclusive = no clear call, values can overlap the other calls; inactive = below about 68%;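 also: human melanocyte line stably carrying TRPM1 promoter luciferase reporter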
# NOMO-1 viab: STK33 inhibitor candidate reducing NOMO-1 cell viability | inhibition, % (no concentration beside the values) | hit rate 7.5% among 37,000 | NOMO-1 AML viability, CellTiter-Glo luminescence, 72 h | AID 2330; in the data active = inhibition above about 80%; inconclusive = no clear call, values can overlap the other calls
# An asterisk follows results filed as active; u = inconclusive; x = not tested or not shown.
SMILES,Hedgehog inh,MITF inhib,NOMO-1 viab
COc1cc(-c2ccccn2)nc(/C=N/O)c1S(C)=O (stereo unspecified),82.8*,x,x
C[C@H]1CN([C@@H](C)CO)C(=O)c2cccc(NC(=O)C3CCOCC3)c2O[C@@H]1CN(C)Cc1ccc(C(=O)Nc2ccccc2N)cc1,x,5.4,24.5
NC(=O)CSc1nnc(SCc2cccc3ccccc23)s1,x,-64.1,10.6
N#Cc1c(C(F)(F)F)cc(-c2cccs2)nc1SCC(=O)Nc1c(F)cccc1F,x,-23.3,16.4
C[C@@H]1CN([C@H](C)CO)C(=O)Cc2cc(N(C)C)ccc2O[C@H]1CN(C)Cc1ccc(Oc2ccccc2)cc1,-13.1,5.8,109.6*
Cc1coc(C)c1C(=O)CC1(O)C(=O)N(CCCC#N)c2ccccc21 (stereo unspecified),x,3.0,32.1
CCOc1ccc(C)cc1S(=O)(=O)n1cnc2ccccc21,x,38.1,127.5*
C[C@@H]1CN([C@H](C)CO)C(=O)c2cc(NC(=O)CCCCCC(=O)Nc3ccccc3N)ccc2O[C@H]1CN(C)Cc1ccc(-c2ccccc2)cc1,x,-0.1,68.7
COc1ccc(C)cc1Nc1nc(N)nc(-c2oc3ccccc3c2C)n1,x,-6.3,25.5
COc1cc(NC(=O)CN(C)S(=O)(=O)c2cc(Cl)ccc2Cl)cc(OC)c1,x,-5.1,-0.7
Cc1noc(C)c1NC(=O)Nc1ccc2c(c1)CC(=O)N([C@H](C)CO)C[C@@H](C)[C@@H](CN(C)Cc1ccc(-c3ccccc3)cc1)O2,9.0,6.1,44.1
COc1ccc(S(=O)(=O)N(C)C[C@@H]2Oc3c(NC(=O)CCCCCC(=O)Nc4ccccc4N)cccc3C(=O)N([C@H](C)CO)C[C@H]2C)cc1,x,6.7,100.3*
COc1cc2c(cc1OC)[C@@H]1C(=O)c3ccc4c(c3O[C@@H]1CO2)C=CC(C)(C)O4,31.9,99.5*,47.4
O=C(CC1c2ccccc2Oc2ccccc21)Nc1ccc(Cc2ccncc2)cc1,x,60.4,134.6*
Cc1cc(C)nc(NS(=O)(=O)c2ccc(-n3c(-c4ccc5ccccc5n4)n[nH]c3=S)cc2)n1,x,-12.4,-4.3
C[C@H]1CN([C@@H](C)CO)C(=O)c2cccc(NC(=O)CCCCCC(=O)Nc3ccccc3N)c2O[C@@H]1CN(C)Cc1ccncc1,x,-35.5,13.1
C/C1=C/CCC2=CC(OC2=O)C(C)(C)/C=C/C1=O (stereo unspecified),-42.7,74.1,118.9*
C[C@H](CO)N1C[C@H](C)[C@H](CN(C)Cc2ccc3c(c2)OCO3)Oc2ccc(NC(=O)Cc3cn(C)c4ccccc34)cc2C1=O,24.4,15.6,91.6*
O=C(CN1C(=O)c2cccc3cccc1c23)NCc1ccco1,x,-22.2,32.0
C[C@@H]1CN([C@H](C)CO)C(=O)Cc2cc(NC(=O)CCCCCC(=O)Nc3ccccc3N)ccc2O[C@@H]1CN(C)Cc1ccc(Oc2ccccc2)cc1,x,13.4,127.7*
C=C(Oc1cccc(C(=O)O)c1)C(=O)O,-19.7,3.7,-6.8
C[C@@H]1CN([C@@H](C)CO)C(=O)c2cc(NC(=O)Cc3cn(C)c4ccccc34)ccc2O[C@@H]1CN(C)Cc1ccc(-c2ccccc2)cc1,x,16.1,113.1*
Cc1ccccc1NS(=O)(=O)c1ccc(Cl)c(C(=O)Nc2ccccc2C(=O)O)c1,x,10.3,-8.3
CCOc1cc(S(=O)(=O)NCc2cccnc2)ccc1Cl,x,16.7,27.7
C[C@@H]1CN([C@@H](C)CO)C(=O)c2cccc(NC(=O)NC3CCCCC3)c2O[C@H]1CN(C)CC1CCCCC1,5.3,30.2,102.3*
SMILES,Hedgehog inh,MITF inhib,NOMO-1 viab
Cc1ccc(NC(=S)NC(=O)C23CC4CCC(CC(C4)C2)C3)cc1,-4.7,-12.9,26.4
C[C@@H]1CN([C@@H](C)CO)C(=O)Cc2cc(N(C)C)ccc2O[C@@H]1CN(C)Cc1ccc(Cl)c(Cl)c1,-23.1,33.2,126.9*
Cc1cc2nn(-c3ccc(C(C)C)cc3)nc2cc1NC(=O)COc1ccccc1[N+](=O)[O-],x,1.9,1.7
O=C(CCCCc1ccc(O)cc1)CCc1ccc(O)cc1,27.8,10.1,104.5*
Cc1cccc(NC(=O)C(Cc2ccccc2)N2C(=O)c3cc(Cl)c(Cl)cc3C2=O)c1 (stereo unspecified),x,5.0,2.8
CS(=O)(=O)N(CC(=O)Nc1ccc(F)cc1)c1ccccc1,x,-69.8,22.2
S=C(NC1CCCCC1)Sc1ccc(Cl)cc1,35.5,10.0,122.4*
CCOc1ccc(C2(C)CC(C)(C)Nc3ccccc32)cc1 (stereo unspecified),0.7,4.5,113.6*
C[C@@H]1CN([C@@H](C)CO)C(=O)c2cccc(NC(=O)c3ccc(-c4nccs4)cc3)c2O[C@H]1CN(C)Cc1ccc(C(F)(F)F)cc1,-3.2,69.4,99.2*
O=C(COc1ccc2ccccc2c1)Nc1cccc(NC(=O)c2ccc(Cl)cc2Cl)c1,x,-16.4,14.6
CC(C)(Oc1ccc(Cl)cc1)C(=O)Nc1cc(-c2nc3ncccc3o2)ccc1Cl,x,-4.6,36.8
COc1ccc(NC(=O)Nc2ccc3c(c2)CC(=O)N([C@H](C)CO)C[C@@H](C)[C@@H](CN(C)S(=O)(=O)c2ccc(Cl)cc2)O3)cc1,-17.5,-1.0,3.5
C[C@@H]1O[C@@H](O[C@H]2[C@H](O)[C@@H](O[C@@H]3O[C@H](CO)[C@@H](O)[C@H](O)[C@H]3O)[C@H](O[C@H]3CC[C@@]4(C)C(=CC[C@@H]5C4CC[C@@]4(C)C5C[C@@H]5O[C@]6(CC[C@@](C)(CO)O6)[C@@H](C)[C@@H]54)C3)O[C@@H]2CO)[C@H](O)[C@H](O)[C@H]1O (stereo partly specified),-1.3,-1.2,23.0
N#C/C(=C\c1ccc(O)c(O)c1)C(=O)Nc1ccccc1,1.1,-4.1,u
CC[C@H](CO)Nc1nc(NCc2ccccc2)c2ncn(C(C)C)c2n1,51.7,41.9,u
COc1ccc(-c2csc(Cc3nc(-c4cc5ccccc5oc4=O)cs3)n2)cc1,x,47.6,21.5
Cc1ccc(-c2nc(S(=O)(=O)c3ccc(F)cc3)c(SCC(N)=O)o2)cc1,x,28.6,11.4
Oc1c(C(Nc2cccc(Cl)c2)c2cccnc2)ccc2cccnc12 (stereo unspecified),74.8*,37.2,114.9*
C[C@@H]1CN([C@H](C)CO)C(=O)c2cccc(NC(=O)NC3CCCCC3)c2O[C@H]1CN(C)S(=O)(=O)c1ccc(F)cc1,3.8,14.2,43.9
